Measurements: PubChem BioAssay (EPA / NIEHS)
Active and inactive are the calls of the source. How the source made its calls: active means hit-call score of the fitted dose curve at least 0.9, where 1 is the maximum; inactive means score below 0.9.

Experiments:
[1] = ATG_GLI_CIS: Attagene CIS-FACTORIAL HepG2 Assay for human Zinc Finger Protein GLI1 (AID 2282945); details: HepG2, Attagene cis-factorial reporter mRNA, GLI element; actives raise or lower the signal
Outline: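 HepG2 cells transiently transfected with cis-promoter multiplexed reporter units report endogenous transcription factor activity. After 24 h chemical exposure, reporter mRNA was quantified by RT-PCR, 6-FAM labelling, HpaI digestion and capillary electrophoresis, with bidirectional fitting against DMSO.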

[2] = ATG_GRE_CIS: Attagene CIS-FACTORIAL HepG2 Assay for human Glucocorticoid Response Elements (GRE) (AID 2282947); details: HepG2 GRE cis-reporter, Attagene multiplex mRNA; actives raise or lower the signal
Outline: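 Cells (HepG2) bearing transfected cis-promoter reporter transcription units were treated with chemical for 24 hours. Reporter mRNA was measured via RT-PCR with capillary electrophoresis, and activity was fitted in both directions relative to DMSO.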

[3] = ATG_ISRE_CIS: Attagene CIS-FACTORIAL HepG2 Assay for human Interferon Regulatory Factor 1 (IRF1) binding to an Interferon-Stimulated Response Element (ISRE) (AID 2282948); details: HepG2 ISRE cis-reporter (Attagene), mRNA transcription readout; actives raise or lower the signal
Outline: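 Uses HepG2 liver cells transfected with cis-regulated reporters and measures mRNA 24 h post-dosing through RT-PCR, primer-extension labelling and capillary electrophoresis, with DMSO as negative control.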

[4] = ATG_M_32_CIS: Attagene CIS-FACTORIAL HepG2 Assay for M32 Transcription Factor (Internal Marker) (AID 2282949); details: HepG2 Attagene cis-factorial M32 reporter, mRNA; actives raise or lower the signal;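 further: background control marker of the multiplexed CIS panel rather than a real target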
Outline: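 HepG2 human liver cells transiently transfected with cis-promoter-driven multiple reporter transcription units, dosed 24 h. Reporter mRNA quantified by RT-PCR, FAM-labelled primer extension, HpaI digest and capillary electrophoresis; bidirectional fit versus DMSO baseline.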

[5] = ATG_M_06_CIS: Attagene CIS-FACTORIAL HepG2 Assay for M06 Transcription Factor (Internal Marker) (AID 2282950); details: HepG2 Attagene CIS-FACTORIAL M06 internal marker reporter; actives raise or lower the signal
Outline: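 Measured 24 h post-dosing in transiently transfected HepG2 cells, this internal-marker endpoint reports reporter mRNA via RT-PCR with fluorescent primer extension and capillary electrophoresis. DMSO served as negative control and baseline for bidirectional fitting.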

[6] = target: Hypoxia-inducible factor 1-alpha (Homo sapiens) (UniProt Q16665); assay: ATG_HIF1a_CIS: Attagene CIS-FACTORIAL HepG2 Assay for human Hypoxia Inducible Factor 1 (HIF1A) (AID 2282951); details: HepG2 Attagene cis-factorial HIF1a reporter transcription; actives raise or lower the signal
Hypoxia-inducible factor 1-alpha (Homo sapiens), sequence (Q16665 whole entry, looked up, the tested form may be a part): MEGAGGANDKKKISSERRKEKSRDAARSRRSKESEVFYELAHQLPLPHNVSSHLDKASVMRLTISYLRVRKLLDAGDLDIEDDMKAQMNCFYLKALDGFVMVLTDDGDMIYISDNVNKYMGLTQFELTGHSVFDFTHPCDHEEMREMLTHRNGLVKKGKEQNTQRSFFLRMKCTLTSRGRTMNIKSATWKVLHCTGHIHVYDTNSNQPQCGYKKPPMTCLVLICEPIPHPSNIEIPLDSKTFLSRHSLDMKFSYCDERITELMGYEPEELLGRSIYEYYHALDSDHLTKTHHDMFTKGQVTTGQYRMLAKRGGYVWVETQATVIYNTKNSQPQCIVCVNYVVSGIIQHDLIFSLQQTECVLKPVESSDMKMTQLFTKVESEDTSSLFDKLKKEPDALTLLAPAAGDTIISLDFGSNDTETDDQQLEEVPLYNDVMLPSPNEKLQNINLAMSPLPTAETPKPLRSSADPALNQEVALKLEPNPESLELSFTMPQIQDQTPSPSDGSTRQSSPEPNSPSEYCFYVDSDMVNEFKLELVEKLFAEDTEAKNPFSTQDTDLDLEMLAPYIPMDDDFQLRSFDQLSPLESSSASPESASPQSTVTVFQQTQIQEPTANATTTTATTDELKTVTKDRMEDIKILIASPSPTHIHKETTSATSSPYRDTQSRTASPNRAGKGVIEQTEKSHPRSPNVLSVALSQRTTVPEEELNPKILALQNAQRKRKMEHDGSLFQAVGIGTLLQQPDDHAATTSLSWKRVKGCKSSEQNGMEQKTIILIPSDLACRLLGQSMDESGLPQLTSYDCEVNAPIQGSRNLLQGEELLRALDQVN
Outline: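 Transient MRTU transfection of human HepG2 liver cells, 24 h compound treatment, then total RNA isolation, oligo(dT) reverse transcription, PCR amplification, fluorescent labelling and capillary electrophoresis of reporter fragments. Gain or loss relative to DMSO.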

[7] = target: Hepatocyte nuclear factor 6 (Homo sapiens) (UniProt Q9UBC0); assay: ATG_HNF6_CIS: Attagene CIS-FACTORIAL HepG2 Assay for human Hepatocyte Nuclear Factor 6 (HNF6) (AID 2282952); details: HepG2 Attagene cis-factorial HNF6 reporter transcription; actives raise or lower the signal
Hepatocyte nuclear factor 6 (Homo sapiens), sequence (Q9UBC0 whole entry, looked up, the tested form may be a part): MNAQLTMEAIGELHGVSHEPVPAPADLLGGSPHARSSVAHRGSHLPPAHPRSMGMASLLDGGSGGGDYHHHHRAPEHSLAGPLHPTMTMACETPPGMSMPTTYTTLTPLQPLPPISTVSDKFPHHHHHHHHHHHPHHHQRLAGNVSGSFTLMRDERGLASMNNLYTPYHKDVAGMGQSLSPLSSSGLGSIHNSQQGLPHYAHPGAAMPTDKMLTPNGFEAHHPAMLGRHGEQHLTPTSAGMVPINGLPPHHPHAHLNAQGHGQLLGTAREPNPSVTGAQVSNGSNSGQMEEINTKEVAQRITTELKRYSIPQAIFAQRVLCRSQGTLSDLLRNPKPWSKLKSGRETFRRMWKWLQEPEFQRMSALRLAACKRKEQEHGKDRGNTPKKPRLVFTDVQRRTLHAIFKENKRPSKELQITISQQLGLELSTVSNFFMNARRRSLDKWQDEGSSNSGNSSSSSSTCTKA
Outline: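 Using cis-element reporters in HepG2 liver cells, the assay tracks endogenous factor-driven transcription 24 h post-dosing. Signal comes from 6-FAM-labelled, HpaI-digested RT-PCR fragments, with gain or loss scored against DMSO.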

[8] = target: Heat shock factor protein 1 (Homo sapiens) (UniProt Q00613); assay: ATG_HSE_CIS: Attagene CIS-FACTORIAL HepG2 Assay for human Heat Shock Transcription Factor 1 (HSE) (AID 2282953); details: HepG2 HSE cis-reporter, Attagene RNA transcription; actives raise or lower the signal
Heat shock factor protein 1 (Homo sapiens), sequence (Q00613 whole entry, looked up): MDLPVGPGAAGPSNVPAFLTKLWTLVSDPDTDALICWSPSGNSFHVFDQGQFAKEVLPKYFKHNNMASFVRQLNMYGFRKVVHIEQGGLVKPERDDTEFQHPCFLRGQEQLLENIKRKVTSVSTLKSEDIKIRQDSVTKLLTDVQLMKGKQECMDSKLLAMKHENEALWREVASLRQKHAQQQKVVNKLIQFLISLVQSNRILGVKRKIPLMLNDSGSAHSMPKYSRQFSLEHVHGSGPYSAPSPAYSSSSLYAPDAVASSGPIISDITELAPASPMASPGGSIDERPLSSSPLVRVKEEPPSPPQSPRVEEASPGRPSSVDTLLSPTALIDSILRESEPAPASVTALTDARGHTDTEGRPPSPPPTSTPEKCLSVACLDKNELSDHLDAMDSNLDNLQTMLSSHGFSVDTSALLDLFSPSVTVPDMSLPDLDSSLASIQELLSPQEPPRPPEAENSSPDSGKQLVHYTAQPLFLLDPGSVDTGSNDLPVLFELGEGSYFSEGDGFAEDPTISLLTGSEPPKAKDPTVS
Outline: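 Reporter mRNA induction in HepG2 is measured 24 h after dosing, using transiently transfected multiplexed cis-regulated reporter units. Signal comes from capillary electrophoresis of labelled RT-PCR products, with DMSO as negative control.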

[9] = ATG_MRE_CIS: Attagene CIS-FACTORIAL HepG2 Assay for human Metal Responsive Element (MRE) (AID 2282954); details: HepG2 MRE cis-reporter transcription, Attagene multiplex; actives raise or lower the signal
Outline: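 Cells were transfected with cis-promoter reporter transcription units, then dosed for 24 h. RNA was reverse-transcribed, amplified, fluorescently labelled and resolved by capillary electrophoresis, and activity was fitted in both directions relative to DMSO.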

Measured: AC50

CCCC(C)C(=O)OCC (stereo not drawn)
inactive: all assays above

COC(Cc1ccccc1)OC
inactive: all assays above

CCCCCCCCCCCCCc1ccccc1
inactive: all assays above

[Cl][Eu]([Cl])[Cl]
inactive: all assays above

CC(=O)C(C)C
inactive: all assays above

N#CC1(N)CCCCC1
inactive: all assays above

CC(=O)CCC1=C(C)CCCC1(C)C
inactive: all assays above

C[Si]1(C)O[Si](C)(C)O[Si](C)(C)O[Si](C)(C)O[Si](C)(C)O1
inactive: all assays above

CC1CC(=O)CC(C)(C)C1 (stereo not drawn)
inactive: all assays above

CCCCNC(=S)NCCCC
inactive: all assays above

C=CC(=O)OCCCCCCCCCC
inactive: all assays above

O=C1CCCCCCCCCCC1
inactive: all assays above

C=Cc1ccc(OC(C)=O)cc1
inactive: all assays above

CC1(C)[C@@H]2CC[C@@]1(C)C(=O)C2
inactive: all assays above

CCCC1CCCC(=O)O1 (stereo not drawn)
inactive: all assays above

c1ccc2c(c1)[nH]c1ccccc12
inactive: all assays above

O=C(O[C@@H]1Cc2c(O)cc(O)cc2O[C@@H]1c1cc(O)c(O)c(O)c1)c1cc(O)c(O)c(O)c1
active: [6] 26.8 µM
inactive: all other assays above

CCCCCCCCCC(C)=O
inactive: all assays above

c1ccc(Nc2cccc3ccccc23)cc1
active: [1] 54 µM | [3] 24.8 µM | [7] 51.8 µM | [8] 53.8 µM | [9] 49.7 µM
inactive: [2] | [4] | [5] | [6]

C=C(C)C(=O)OCCOC(=O)C(=C)C
inactive: all assays above

O=C(OCCc1ccccc1)c1ccccc1
inactive: all assays above

Nc1nc(N)nc(-c2ccccc2)n1
inactive: all assays above

O=S(=O)(O)c1ccc(N=Nc2c(O)ccc3ccccc23)cc1
active: [6] 3 µM
inactive: all other assays above

CO[Si](CCCS)(OC)OC
inactive: all assays above

C=CC(=O)NC(C)(C)C
inactive: all assays above

CN(C)c1ccc2nc3ccc(=[N+](C)C)cc-3sc2c1
active: [3] 41.6 µM | [6] 0.766 µM
inactive: all other assays above

CCCCOC(=O)CCC(C)=O
inactive: all assays above
